NPC1 prom act: activators of NPC1 promoter; Huh7 NPC1 promoter luciferase reporter, 24 h; Potency, µM (titrated, usually from 9.22 µM), for inactives: top-dose activation, most hits filed as activators; actives 2.4% (n = 320,000); AID 485313; further: % of control where 0% means no effect; nearly all actives have a fitted effect of over 60% in size
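Huh7 cells stably carrying NPC1 promoter–luciferase, plated in Opti-MEM with 10% FBS for 2 h, were exposed to compound in DMSO for 24 h at 37 °C; luciferase reagent was added for 10 min and luminescence read.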
SMN2 splice up: increases expression of the SMN2 splice variant; HEK293 SMN2-luciferase splicing reporter, luminescence, 30-36 h; Potency, µM (top dose mostly 46.1 µM), without a hit: top-dose activity change, positive = activation, usual class: activators; actives 2.8% (n = 210,000); further: % of control where 0% means no effect; nearly all actives have a fitted effect of over 55% in size
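HEK293 cells carry an SMN2 minigene-luciferase reporter in which exon 7 inclusion puts luciferase in frame. Cells were seeded at 2000 cells/well, attached for 10-12 hours, then exposed to compounds for 30-36 hours at 37C before ONE-Glo luminescence.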
Rab9 prom act: activates the Rab9 promoter. Huh7 Rab9 promoter-luciferase reporter, luminescence, 24 h. Potency, µM (titrated, usually from 9.22 µM), for the others: at the top dose activation, negative = inhibition, actives largely listed as activators. actives 2.8% (n = 320,000); further: % of control where 0% means no effect; nearly all actives have a fitted effect of over 60% in size
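Promoter activation is measured as luciferase luminescence in Huh7 cells stably transfected with a Rab9 promoter–luciferase construct, following 24 h compound exposure at 37 °C and 10 min reagent incubation at ambient temperature.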
ELG1 genotoxic: genotoxicity induction in ELG1-luciferase HEK293T cells | HEK293T ELG1-luciferase reporter, luminescence, 16 h | Potency, µM (doses to about 46 µM), without a hit: at the top dose activity change, positive = activation, actives largely listed as activators | actives 1.3% (n = 330,000) | AID 504466; further: % of control where 0% means no effect; nearly all actives have a fitted effect of over 60% in size
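Genotoxic stress is detected as increased luminescence from luciferase-tagged ELG1 in HEK293T cells, measured with ONE-Glo after a 16 hr treatment at 37 °C.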
FLuc counter: firefly luciferase modulation, counter-screen for miR-21 project | purified FLuc, Km substrates, luminescence inhibition | Potency, µM (titrated, usually from 57.5 µM), without a hit: at the top dose activity change, negative = inhibition, most hits filed as inhibitors | P08659 | actives 6.9% (n = 360,000);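 further: plate controls were vehicle for no effect and reference inhibitor for full effect; nearly all actives have a fitted effect of over 55% in size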
Target sequence (P08659 whole entry, looked up): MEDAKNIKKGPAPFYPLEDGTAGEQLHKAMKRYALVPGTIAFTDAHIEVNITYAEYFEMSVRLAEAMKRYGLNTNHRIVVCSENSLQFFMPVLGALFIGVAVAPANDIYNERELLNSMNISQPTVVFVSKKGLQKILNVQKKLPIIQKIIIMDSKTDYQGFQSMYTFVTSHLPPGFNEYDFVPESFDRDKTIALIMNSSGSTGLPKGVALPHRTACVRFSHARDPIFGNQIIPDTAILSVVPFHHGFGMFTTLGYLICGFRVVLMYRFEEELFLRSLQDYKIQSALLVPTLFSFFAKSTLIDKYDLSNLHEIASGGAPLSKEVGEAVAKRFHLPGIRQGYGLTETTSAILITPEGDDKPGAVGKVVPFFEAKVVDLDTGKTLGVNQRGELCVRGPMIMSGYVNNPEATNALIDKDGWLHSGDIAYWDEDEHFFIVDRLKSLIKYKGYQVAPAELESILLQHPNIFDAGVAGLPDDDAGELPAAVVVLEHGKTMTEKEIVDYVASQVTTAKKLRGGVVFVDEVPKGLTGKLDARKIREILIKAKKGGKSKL
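Purified P. pyralis luciferase (10nM final) with 10uM D-luciferin and 10uM ATP (Km levels) in 50mM Tris acetate pH 7.5, 10mM Mg acetate, 0.01% Tween-20, 0.05% BSA; qHTS 6-point titration, ~60 µM downward; luminescence read.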
Numbers without * were called inactive; ? = inconclusive; · = no result given; [ ] = remark or other dose. The list is not random: actives were taken first. Their share in the collection is about 7.5%. The call rests on the fitted dose curve; in most records, active means well fitted curve in the direction sought with a large enough effect; inconclusive means small, poorly fitted or top-dose-only effect, or another doubt; inactive means no such curve, though single readings can be large; an effect the other way counts as inactive or inconclusive. Potency means the concentration at half of the fitted maximal effect.

SMILES	NPC1 prom act	SMN2 splice up	Rab9 prom act	ELG1 genotoxic	FLuc counter
COc1ccc(-c2csc(NC(=O)CCN3C(=O)C4CC=CCC4C3=O)n2)cc1OC (configuration not stated)	2%	·	1%	-2%	17µM*
COc1cc2oc(=O)c3c4c(cc5ccc(c1CCN(C)C)c2c53)OCO4	·	11%	·	·	·
CC(C)NC(=O)N1CCC2(CC1)CCN(C(=O)c1cnccn1)CC2	·	-7%	·	·	·
Cc1ccc(-n2ncc3c(N4CCCC(C)C4)ncnc32)c(C)c1 (configuration not stated)	3.2µM*	·	2µM*	?	7.6µM*
Cn1c(C(=O)NCc2cccc(Cl)c2)cc2oc3ccccc3c21	·	?	·	·	-1%
C=CCn1cc(/C=N/NC(=O)COc2cccc3cccnc23)c2ccccc21	0%	12%	1%	2%	?
CC(C)(C)c1ccc(NC(=O)COc2ccc(-n3ccnc3)cc2)cc1	0%	·	-23%	-4%	15µM*
Cc1noc(NC(=O)Nc2ccccc2F)c1C#N	·	-13%[9.22 µM]	·	·	·
COc1ccc(Nc2cc(C(=O)NCc3ccco3)c3ccccc3n2)c(OC)c1	-3%	4%	-3%	-6%	15µM*
COc1cccc2sc(NNC(=O)COc3ccccc3)nc12	4%	5%	-1%	-2%	-1%
Cc1ccc(/C(N)=N/OC(=O)Oc2ccccc2)cc1	-1%	-5%	1%	2%	?
Cc1ccc(NC(=O)c2ccc(=O)n(Cc3ccccc3C)c2)c(C)c1	·	·	·	·	-5%
O=C(O)c1ccc(N=N/C(=N\Nc2ccc(C(=O)O)cc2)c2ccccc2)cc1	?	·	?	12%	17µM*
CSCCC(=O)N1CCC(n2nccc2NC(=O)c2ccc3c(c2)OCO3)CC1	2.8µM*	·	4µM*	?	12µM*
Cc1ccc(CSc2nnc(SCC(=O)N/N=C/c3ccc(C(=O)O)cc3)s2)cc1	-2%	·	-1%	6%	0.24µM*
CC[C@H]1C2=C3C(CC[C@H]4C(OCc5ccc(F)cc5C(F)(F)F)OC[C@](C)([C@@H]34)N(C(=O)OC(C)(C)C)C2)C(COC(C)=O)C1COC(C)=O (some centres not stated)	·	-9%	·	·	·
CC(=O)Nc1cccc(NC(=O)CSc2nnc(NC(=O)c3ccco3)s2)c1	-4%	·	23%	15%	19µM*
CCOCC(=O)Nc1c(C(=O)Nc2ccc3c(c2)OCCO3)oc2ccccc12	1.4µM*	2.8µM*	0.71µM*	?	-15%
CCCC=O	·	20%	·	·	·
COC(=O)[C@@]1(Cc2ccc(OC)cc2)[C@H]2c3cc(C(=O)N(C)C)n(Cc4ccccn4)c3C[C@H]2CN1C(=O)c1ccccc1	·	-2%	·	·	·
O=C(Nc1ccc(Br)cc1)c1ccccc1Br	1.4µM*	·	3.2µM*	?	11µM*
Cc1c(C(=O)NC2CCCCC2)sc2nc3ccc(N)cc3n12	·	5%	·	·	·
COc1ccccc1N1C(=O)S/C(=C\c2ccc(C)s2)C1=O	?	·	3.5µM*	?	-21%
Cc1cccc(N=C2NN=C(c3ccccc3F)CS2)c1C	?	26%	?	18%	19µM*
Cc1ccc(-c2cn3cccc(C)c3n2)cc1	4µM*	·	1.4µM*	?	1.1µM*
SMILES	NPC1 prom act	SMN2 splice up	Rab9 prom act	ELG1 genotoxic	FLuc counter
CN(C(=O)C(Cl)Cl)C1CC2C=CC1C2 (configuration not stated)	-3%	·	-2%	-3%	1%
Cc1nc(-c2cccc(NC(=O)COc3ccc(Cl)cc3)c2)cs1	3%	·	-1%	-18%	13µM*
O=C(c1cc(-c2ccc(Br)cc2)nc2ccccc12)N1CCC1	-1%	·	-7%	-9%	17µM*
O=C(Nc1ncc([N+](=O)[O-])s1)c1ccc2c(c1)OCO2	3.2µM*	·	1.3µM*	?	0.11µM*
O=C(/C=C/c1ccc2c(c1)OCO2)N1CCN(c2ccc(Cl)cc2)CC1	-1%	-36%	-2%	2%	-3%
CC(C)(C)NC(=O)c1ccc2nsnc2c1	-1%	-2%	-1%	3%	-3%
Cc1cccc(-n2ncc3c(N4CCCC(C)C4)ncnc32)c1 (configuration not stated)	·	·	·	·	0.43µM*
COc1cccc(-c2ccc(SCC(=O)N3CCc4ccccc43)nn2)c1	-1%	25%	-3%	1%	21µM*
O=C(CSc1nc2c(cnn2-c2ccc(F)cc2)c(=O)[nH]1)Nc1ccccc1C(F)(F)F	·	-1%	·	·	-17%
COc1ccc(-c2nnc(SCC(=O)Nc3ccc(Cl)cc3)s2)cc1	·	·	·	·	-17%
O=C(O)c1ccc(-c2cccc([N+](=O)[O-])c2)o1	-1%	·	0%	-3%	-16%
CCc1cccc(CC)c1NC(=O)CN1CCc2cc(OC)c(OC)cc2C1	-22%	·	-33%	-8%	-1%
Cc1ccc(NC(=O)c2cc(-c3ccc4c(c3)OCO4)on2)cc1	1%	-3%	20%	17%	-5%
Clc1ccc(Cc2nc(-c3ccncc3)no2)cc1	-3%	·	5%	7%	-13%
O=C(O)c1cccc(CN2CCCCC2)c1	·	-5%[9.22 µM]	·	·	·
COc1ccccc1-c1cc(C(=O)Nc2cccnc2Cl)no1	-1%	·	-4%	9%	-1%
O=C(Cc1ccccc1[N+](=O)[O-])NCc1ccc2c(c1)OCO2	?	138%	1.8µM*	?	?
CCOc1ccccc1NC(=O)C1=C(C)NC(=S)NC1c1cccs1 (configuration not stated)	12%	8%	-2%	-3%	3%
O=S(=O)(Nc1cc(Sc2ncn[nH]2)c(O)c2ccccc12)c1ccccc1	3%	-113%	1%	-13%	11µM*
Cc1ccccc1OCCCCn1cnc2ccccc21	-9%	-91%	-19%	-5%	19µM*
Fc1ccc(-n2ncc3c(N4CCN(c5ccccc5F)CC4)ncnc32)cc1	·	·	·	·	-4%
O=C(/C=C/Nc1ccc(F)cc1)c1ccc(Br)cc1	2µM*	13µM*	1.4µM*	?	2.1µM*
COc1ccc(CNC(=O)c2cc(-c3ccc(Cl)cc3)n[nH]2)cc1	·	·	·	·	-1%
Cn1c(=O)c2c(nc(N3CCN(c4ccc([N+](=O)[O-])cc4)CC3)n2C)n(C)c1=O	-5%	·	-1%	-5%	2%
CC(=O)c1cccc(NC(=O)NCc2ccccn2)c1	?	16µM*	?	9.2µM*	9.5µM*
O=C1c2ccccc2S(=O)(=O)N1Cc1ccccc1[N+](=O)[O-]	8%	·	0%	-1%	0%
CCOc1ccc(S(=O)(=O)NCc2ccc3c(c2)CCN3C(=O)c2ccc(C)cc2)cc1	·	·	·	·	-2%
Cc1cc(C(=O)COC(=O)c2ccc(N)c([N+](=O)[O-])c2)c(C)n1Cc1ccc2c(c1)OCO2	26%	·	3%	7%	?
CC(NC(=O)c1ccco1)c1nc(-c2ccc(C(C)(C)C)cc2)no1 (configuration not stated)	8%	·	0%	-1%	17µM*
COC(=O)[C@@H]1C[C@H]1[C@@H](NS(=O)(=O)c1ccc2ccccc2c1)c1ccccc1	·	-4%	·	·	·

Screens (PubChem)
